Only some compounds are listed: those with a hit (about 19% of all), similar ones and a draw of the others.
DT40 TDP1 no CPT – qHTS for Inhibitors of human tyrosyl-DNA phosphodiesterase 1 (TDP1): qHTS in cells in absence of CPT; DT40 Tdp1-/- hTDP1 cells, no CPT, ATP luminescence, 48 h; Potency, µM (titrated, usually from 46.2 µM), hits mostly inhibitors; actives 15% (n = 420,000); AID 686978, 2013; further: nearly all actives have a fitted effect of over 55% in size
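DT40 Tdp1-/-;hTDP1 cells, no CPT (DMSO vehicle only), 400 cells/well; compounds pin-transferred; ≥48 hr, 37 °C; CellTiter-Glo 30 min RT dark, luminescence read.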
KB-V1 MDR tox – KB-V1 MDR subline cytotoxicity. Potency, µM (top dose mostly 46.1 µM), actives largely listed as cytotoxic. AID 1347076. KB-V1 MDR cells viability, CellTiter-Glo, 72 h. actives 3.4% (n = 400,000); further: nearly all actives have a fitted effect of over 60% in size
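Readout: CellTiter-Glo luminescence, 10 min after addition. Cells: KB-V1 MDR subline, 72 h at 37 degrees C with compound. Analysis: corrected, normalized data fitted to concentration-effect curves.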
KB-3-1 cytotox – KB-3-1 parental cell cytotoxicity; KB-3-1 viability, CellTiter-Glo ATP luminescence, 72 h; Potency, µM (series often up to 46.1 µM), hits mostly cytotoxic; actives 1.4% (n = 400,000); further: nearly all actives have a fitted effect of over 60% in size
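Cytotoxicity in the drug-sensitive parental line KB-3-1 was scored as loss of CellTiter-Glo luminescence following 72 h incubation with compound. Values come from curve fitting of normalized concentration-response data.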
TDP1 cell CPT – growth inhibition of DT40 Tdp1-/-;hTDP1 cells with camptothecin (screen for TDP1 inhibitors); actives 12% (n = 420,000); AID 686979; chicken DT40 Tdp1-/-;hTDP1 cells + 20 nM CPT, ATP luminescence, 48 h; Potency, µM (doses to about 46.2 µM), usual class: inhibitors; further: nearly all actives have a fitted effect of over 55% in size
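Chicken DT40 Tdp1-/- cells stably complemented with human TDP1 were seeded at 400 cells/well in medium containing 20 nM camptothecin, exposed to pin-transferred compounds, and grown at 37 °C for at least 48 hr. Viability was read as ATP luminescence.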
HT1080 IDH1KD tx – toxicity to HT-1080 IDH1 knockdown cells (counter line). HT-1080 IDH1 knockdown viability, ATP luminescence, 48 h. Potency, µM (highest dose often 46.1 µM), hits mostly cytotoxic. actives 2% (n = 360,000). AID 686971
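CellTiter-Glo luminescence after 48 h compound exposure at 37 degrees C of IDH1-knockdown HT-1080 cells in 5% FBS RPMI. %Activity scaled between DMSO wells and cell-free media wells, with curves fitted and assigned curve classes.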
HT1080NT lethal – kills 2HG-producing HT-1080-NT fibrosarcoma cells; AID 686970; actives 1.6% (n = 360,000); HT-1080-NT fibrosarcoma viability, CellTiter-Glo ATP luminescence, 48 h; Potency, µM (titrated, usually from 46.1 µM), actives largely listed as cytotoxic;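 further: NT is the 2HG producing partner of a matched IDH1 knockdown line; nearly all actives have a fitted effect of over 55% in size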
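HT-1080-NT fibrosarcoma cells (2HG-overproducing), 750 cells/well in RPMI with 5% FBS, dosed after 2 h and incubated 48 h at 37C. CellTiter-Glo luminescence normalized to DMSO and no-cell wells; concentration-response curves fitted and classed.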
Each line names hits and unclear results; the compound was inactive in the other large screens; ! = not confirmed by another sample. The call rests on the fitted dose curve; in most records, active means well fitted curve in the direction sought with a large enough effect; inconclusive means small, poorly fitted or top-dose-only effect, or another doubt; inactive means no such curve, though single readings can be large; an effect the other way counts as inactive or inconclusive.

CCOC(=O)c1cnc(-n2nc(C)cc2C)nc1NC(C)c1ccccc1 (stereo not drawn)	DT40 TDP1 no CPT 4.61µM, KB-V1 MDR tox 1.03µM, KB-3-1 cytotox inconclusive, TDP1 cell CPT 4.61µM
CC(C)OP(=O)(c1ccc(N(C)C)cc1)C(O)c1cccnc1 (stereo not drawn)	none
CN(Cc1ccccc1)C(=O)c1ccc(NC(=O)Cc2ccc(NC(=O)C3CCCN(C(=O)C4CCC4)C3)cc2)cc1 (stereo not drawn)	DT40 TDP1 no CPT inconclusive
CC(=O)NCCn1c(C)cc2ccccc21	DT40 TDP1 no CPT inconclusive, KB-V1 MDR tox inconclusive
CC(C)CC(=O)Nc1ccc(S(=O)(=O)Nc2nccs2)cc1	KB-V1 MDR tox inconclusive
NC(=S)N=Nc1c(O)[nH]c2c(Cl)cc(Cl)cc12	DT40 TDP1 no CPT 4.61µM, TDP1 cell CPT 16.4µM, HT1080NT lethal inconclusive
Cc1ccc(C(=O)NC(=S)Nc2ccc(Oc3ccc(Cl)cc3)cc2)cc1	DT40 TDP1 no CPT 21µM, TDP1 cell CPT inconclusive
Cc1cc(C)n(CC(C)NC(=O)c2cc(COc3ccc(F)c(F)c3)on2)n1 (stereo not drawn)	DT40 TDP1 no CPT 16µM, TDP1 cell CPT inconclusive
CC1CN(C(=O)c2cc(S(=O)(=O)N3CCCCC3)ccc2Cl)CC(C)O1 (stereo not drawn)	DT40 TDP1 no CPT 12µM, KB-V1 MDR tox 21µM, TDP1 cell CPT 16µM
CCN(Cc1ccccc1)C(=O)Cn1c(=O)n(-c2ccc(Cl)cc2)c(=O)c2c(C)c(C)sc21	DT40 TDP1 no CPT 18µM, TDP1 cell CPT 3.7µM (no result: HT1080 IDH1KD tx, HT1080NT lethal)
CC[N+](CC)(CC)CC(=O)Nc1c(C)cccc1C	TDP1 cell CPT 18.4µM!
CCN(C(=O)COC(=O)CNC(=O)c1cccs1)c1c(N)n(Cc2ccccc2)c(=O)[nH]c1=O	KB-V1 MDR tox inconclusive
COc1ccc(-c2cc(C(=O)N(C)CCc3ccc(OC)c(OC)c3)c3ccccc3n2)cc1	DT40 TDP1 no CPT 23µM, KB-V1 MDR tox inconclusive, TDP1 cell CPT 15µM
CCN(Cc1ccccc1)c1ccc(/C=C(\C#N)c2ccccn2)cc1	DT40 TDP1 no CPT inconclusive, KB-V1 MDR tox inconclusive
CC1CC1c1ccc(/C=C(\C#N)C(=O)Nc2ccc(Cl)cc2)o1 (stereo not drawn)	DT40 TDP1 no CPT 16.4µM, KB-V1 MDR tox inconclusive, KB-3-1 cytotox inconclusive, TDP1 cell CPT inconclusive, HT1080 IDH1KD tx inconclusive
O=C(CSc1nc2ncccc2[nH]1)Nc1ccccc1-c1ccccc1	TDP1 cell CPT inconclusive
Cc1cc(C)n(CCC(=O)N2c3ccccc3CC2C)n1 (stereo not drawn)	DT40 TDP1 no CPT inconclusive, TDP1 cell CPT inconclusive
CC(=O)N1CCC(C(=O)Nc2nnc(C(C)C)s2)CC1	KB-V1 MDR tox inconclusive, KB-3-1 cytotox inconclusive (no result: HT1080 IDH1KD tx, HT1080NT lethal)
COc1ccc(NC(=O)c2cc([N+](=O)[O-])ccc2N2CCCCC2)cc1OC	DT40 TDP1 no CPT inconclusive, KB-V1 MDR tox inconclusive, TDP1 cell CPT 21µM
CC(=O)Nc1ccc(NC(=O)CCCn2cnc3ccccc3c2=O)cc1	KB-V1 MDR tox inconclusive
CC(=O)OCC(=O)C1(O)CCC2C3CCC4C(OC(C)=O)C(=O)CCC4(C)C3C(=O)CC21C (stereo not drawn)	none
Cc1ccc(NC(=O)c2ccc(-c3cc(Cl)ccc3Cl)o2)c(C)c1	DT40 TDP1 no CPT inconclusive, TDP1 cell CPT 21µM
COCCn1c(SCC(=O)N2CCCc3ccccc32)nc2c(c1=O)SC(C)C2 (stereo not drawn)	DT40 TDP1 no CPT inconclusive, KB-V1 MDR tox inconclusive, TDP1 cell CPT inconclusive
O=C(CSCc1cnn(-c2ccccc2)c1-n1cccc1)NCC1CCCO1 (stereo not drawn)	DT40 TDP1 no CPT inconclusive, TDP1 cell CPT inconclusive
C=CCN1CCCC1CNC(=O)c1cc(S(N)(=O)=O)cc(OC)c1OC (stereo not drawn)	none (no result: KB-V1 MDR tox, KB-3-1 cytotox, HT1080 IDH1KD tx, HT1080NT lethal)
C=C(C)CCC(C)N1CCC(n2nccc2NC(=O)CCCc2ccccc2)CC1 (stereo not drawn)	DT40 TDP1 no CPT inconclusive, TDP1 cell CPT inconclusive
Cc1cc(SCC(=O)OCC(=O)NCC2CCCO2)c(C)cc1Br (stereo not drawn)	DT40 TDP1 no CPT inconclusive
Cc1[nH]c2ccccc2c1/C=C/c1nc2ccccc2c(=O)n1CCO	DT40 TDP1 no CPT 4.61µM, KB-V1 MDR tox 11.6µM, KB-3-1 cytotox 11.6µM, TDP1 cell CPT 6.51µM, HT1080NT lethal inconclusive
CCC1=NN(C(=O)COc2ccccc2)C(O)(c2ccncc2)C1 (stereo not drawn)	DT40 TDP1 no CPT 16µM, TDP1 cell CPT inconclusive
CCN(CC)c1ccc(C(=C2C=CC(=[N+](CC)CC)C=C2)c2ccc(N(CC)CC)cc2)cc1	DT40 TDP1 no CPT 0.73µM, KB-V1 MDR tox inconclusive, KB-3-1 cytotox inconclusive, TDP1 cell CPT 0.92µM, HT1080 IDH1KD tx 5.2µM, HT1080NT lethal 7.3µM
Cc1ccccc1CC(=O)Nc1cccc(S(=O)(=O)N2CCCC2)c1	none
CC(C)C[C@H]1CNC(=S)N1C[C@H]1CCCN1C[C@H](Cc1ccc(O)cc1)N1C[C@H](Cc2ccc(O)cc2)N(CCc2ccccc2)C1=S	DT40 TDP1 no CPT inconclusive, KB-3-1 cytotox inconclusive, TDP1 cell CPT inconclusive, HT1080 IDH1KD tx 20.6µM, HT1080NT lethal 20.6µM
COC(=O)CC1Oc2ccc(C)cc2-n2cc(-c3ccc(C)cc3)nc21 (stereo not drawn)	DT40 TDP1 no CPT 13µM, TDP1 cell CPT 16µM (no result: HT1080 IDH1KD tx, HT1080NT lethal)
CC(=O)Nc1cc(-c2cccc(N)c2)cn2c(-c3ccccc3)cnc12	DT40 TDP1 no CPT inconclusive, TDP1 cell CPT 18µM
Cc1nn(C(C)(C)C)c(OC(=O)c2cccs2)c1Sc1ccccc1	none
COc1ccc(C2Nc3ccccc3C(=O)N2Cc2ccco2)cc1COc1ccc(NC(C)=O)cc1 (stereo not drawn)	DT40 TDP1 no CPT 11µM, TDP1 cell CPT inconclusive
O=C(CSc1ncc(-c2ccccc2)[nH]1)Nc1cccc(C(F)(F)F)c1	DT40 TDP1 no CPT inconclusive, TDP1 cell CPT inconclusive (no result: HT1080 IDH1KD tx, HT1080NT lethal)

High-throughput results deposited in PubChem by National Center for Advancing Translational Sciences (NCATS).
